Shown is part of a subset that was picked to be rich in hits.
mHTT CaM bind: mutant huntingtin-calmodulin interaction inhibitors – biochemical, AlphaScreen, primary screen. AlphaScreen His-mHTT/GST-CaM binding, luminescence. 190,000 compounds, 3.6% hits. inhibition, % at 15 µM. AID 1671202, 2021;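 also: 0% = both proteins with DMSO and 100% = one protein alone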
Pf apPOL block: Pf-apPOL inhibitors, biochemical, fluorescence; AID 1794808, 2022; Recombinant Pf-apPOL, molecular beacon fluorescence, 1.5 h; Plasmodium falciparum apicoplast DNA polymerase (apPOL); 210,000 compounds, 0.25% hits; inhibition, % at 10 µM
Starred values were filed as active, the others as inactive; . = no result given. Rule as the data show it: active = inhibition above about 50%; inactive = the rest.

SMILES	mHTT CaM bind	Pf apPOL block
CCCNC(=O)c1ccc2c(c1)nnn2C	-2	-3
CCc1[nH]c2ccccc2c1C	50*	-11
Cc1noc(C2CN(C(=O)Nc3ccc4c(c3)CCC4)CC23CCOCC3)n1 (stereo unspecified)	0	-8
CC(C)C[C@@H](COCc1cccc(C(F)(F)F)c1)N1CCN(C(=O)c2ccc(C(F)(F)F)cc2)CCC1=O	89*	0
COc1ccc(OC)c(CNC(=O)c2cc3c(s2)CCN(C(=O)c2ccccc2)C3)c1	14	-4
CCCCNC(=O)CCc1nc2ccccc2n(Cc2c(F)cccc2Cl)c1=O	23	-7
COc1cc(CNc2ccc(F)c(Cl)c2)c([N+](=O)[O-])cc1OC	62*	-2
CC(=O)c1ccc(NS(=O)(=O)c2ccc3[nH]c4c(c3c2)CCCC4)cc1	63*	-4
CS(=O)(=O)N(CC(=O)Nc1ccc(F)c(Cl)c1)c1ccccc1F	2	-6
O=C1CC(c2cccc([N+](=O)[O-])c2)CC2=C1C(c1ccc(Cl)cc1)Nc1ccccc1N2 (stereo unspecified)	58*	12
Cc1cc(CNC(=O)NCc2ccc(Cl)cc2)c(C)o1	-3	-2
Cc1ccc(C(=O)Nc2ccc([N+](=O)[O-])cc2Cl)c(Cl)c1	-2	-6
OCc1nc2ccccc2n1CC(O)COc1ccc(Br)cc1 (stereo unspecified)	73*	2
Cc1cc(C)cc(NC(=O)C2=C3CCCN3c3ccccc3S2(=O)=O)c1	2	2
Cn1cccc1C(=O)N1CCC(Cc2nnc(-c3ccccc3)o2)CC1	24	2
CCOC1=NC2Nc3ccc(Cl)cc3N(C)C2C1c1ccc([N+](=O)[O-])cc1 (stereo unspecified)	54*	-2
Cc1cc(Cl)ccc1OCC(=O)Nc1cccc(NC(=O)c2ccco2)c1	20	-5
CC(=O)Nc1cc(C(=O)N2CCN(C3CCCCC3)CC2)c2ccc(C)nc2c1	24	-49
COc1ccc(S(=O)(=O)NCCC2CCN(C(=O)c3ccccc3)CC2)cc1	28	1
Cc1ccsc1C1C2=C(CC(C)(C)CC2=O)Nc2ncnn21 (stereo unspecified)	87*	1
COc1ccccc1N1CCN(C(=O)c2ccncc2)CC1	-7	-3
CC1CCC(NC(=O)C2c3ccccc3C(=O)N2Cc2ccc(F)cc2)CC1 (stereo unspecified)	52*	-6
COc1ccc(N=c2scc(-c3ccc(I)cc3)n2CCO)cc1	66*	-5
O=C(Nc1nc(-c2ccccn2)cs1)c1ccc(N2C(=O)CCC2=O)cc1	100*	-6
COc1ccc(C2SCC(=O)N2CCc2ccc(OC)c(OC)c2)c(OC)c1 (stereo unspecified)	6	14
SMILES	mHTT CaM bind	Pf apPOL block
CCCCC[C@H]1CN(CCc2ccccc2)C(=O)[C@@H]1CC(=O)NCc1ccc(OC)cc1	75*	-5
CC(NC(c1ccccc1)(c1ccccc1)c1ccccc1)C(=O)O (stereo unspecified)	4	-3
N#C/C(=C\c1cc([N+](=O)[O-])ccc1Cl)C(=O)NCCc1c[nH]c2ccccc12	96*	-4
O=C(Nc1ccc(Br)cc1)c1cc(S(=O)(=O)NCC2CCCO2)ccc1F (stereo unspecified)	3	-13
N=C1S/C(=C\c2ccc(-c3ccc(F)c(Cl)c3)o2)C(=O)N1c1nccs1	15	1
COc1ccccc1-c1c(Cc2ccccc2)[nH]n2c(=O)cc(C(C)C)nc12	5	1
CSc1ccc(CNC(=O)C2CCN(c3cncnc3N3CCCCC3)CC2)cc1	25	-2
Cc1cccn2c(=O)c3cc(C(=O)NC(C)c4ccccc4)c(=N)n(C4CCCCC4)c3nc12 (stereo unspecified)	54*	0
CCNC(=O)C1CC(c2ccccc2)CN(C(=O)c2ccccc2)C1 (stereo unspecified)	-4	2
CC(=O)NCC(=O)N(C)C(C(=O)Nc1ccc2c(c1)OCO2)c1ccccc1 (stereo unspecified)	5	-2
O=C(NCc1ccco1)C1CCc2sc(C(=O)N3CCCC3)cc2C1 (stereo unspecified)	5	-2
O=S(=O)(Nc1ccc(Oc2ccc(Cl)cc2C2CCCCC2)nc1)c1cccc2nonc12	.	2
N#CC(=Cc1c(Cl)cccc1Cl)S(=O)(=O)c1cccs1	.	4
COc1cc(-c2cc3ccccn3c2)cc(OC)c1OC	61*	0
CCC1=NN(C(=O)COc2ccccc2C)C(O)(C(F)(F)F)C1 (stereo unspecified)	-10	-3
COc1cccc(NC2=C(n3nnc4ccccc43)C(=O)c3ccccc3C2=O)c1	8	-1
COc1ccc(N2CCN3c4cc(OC)ccc4CC(C(=O)NC4CC4)C3C2)cc1 (stereo unspecified)	27	-3
Clc1cccc(CNc2cc3c(cc2Br)OCCO3)c1	88*	-4
CC(=O)CSc1sc2c(O)cc(=O)[nH]c2c1C#N	4	.
CCc1ccccc1NC(=O)CN(c1cccc(Cl)c1Cl)S(C)(=O)=O	-2	-13
O=C(Nc1cc(C(F)(F)F)ccc1Br)c1ccccc1Cl	14	1
COc1cc([N+](=O)[O-])ccc1O	-5	.
COc1ccc(/C=C2\C(=O)Nc3ccc(Cl)cc32)cc1OC	74*	-11
Cc1noc(C)c1C1CCCN1C(=O)c1c(-c2c(F)cccc2Cl)noc1C (stereo unspecified)	1	2
CC(C)(C)N=C1Nc2ccccc2NC12CCCN(C(=O)NCc1ccco1)C2 (stereo unspecified)	30	4
SMILES	mHTT CaM bind	Pf apPOL block
Cc1ccc2nc(-c3ccc(N=Cc4ccc5c(c4)OCO5)cc3O)oc2c1	60*	2
Oc1oc(-c2ccc(Cl)cc2)nc1C=Nc1cccc(F)c1	-6	-3
CC(=O)Nc1ccc(CNc2ccc3c(c2)CCC3)cc1	39	4
C=C(C)COc1ccc2c(c1)OC(=Cc1ccc(OC)cc1)C2=O	-11	-5
O=C(NCCn1nc(-c2cccs2)ccc1=O)c1ccc(=O)n(Cc2ccccc2)n1	2	-9
CC(C)Oc1ccc(CN2CCc3nc(Nc4ccc5c(c4)OCCO5)ncc3C2)cc1	72*	-4
Cc1noc2c1C(c1ccsc1)C(C#N)=C(N)N2 (stereo unspecified)	-3	-3
O=c1[nH]c2cc(F)ccc2c(O)c1-c1nc(-c2ccccc2Cl)no1	-4	-1
Cc1ccc2oc(-c3cc(NC(=O)c4ccccc4C)ccc3O)nc2c1	2	-2
Cc1nc2ccccc2n1CC(O)COc1ccccc1Cl (stereo unspecified)	58*	-5
O=C1ON=C(CSc2ccccc2)C1=Cc1ccccc1	.	61*
COc1ccc(/C=C2\C=C(c3ccccc3)N(c3ccc(C(=O)O)cc3)C2=O)cc1	33	0
Cc1cccc(-n2c(SCc3ccc(Cl)cc3)nc3[nH]ncc3c2=O)c1	79*	-16
CC(C)(C)N=C1Nc2ccccc2NC12CCCN(C(=O)c1cccc(F)c1)C2 (stereo unspecified)	15	4
C=C1CCN([C@@H](Cc2ccccc2)C(=O)NCc2ccc(Cl)c(Cl)c2)S(=O)(=O)c2ccccc21	43	-2
